Results as given in PubChem BioAssay AID2391 (Southern Research Specialized Biocontainment Screening …, 2010).
About 410 (0.13%) of roughly 310,000 compounds were called active. Roughly 2% stayed inconclusive and do not appear here. The rule behind the calls is not given here. A selection follows. Measured potencies and affinities stand elsewhere.

assay: inhibition of RSV-induced cytopathic effect – HEp-2 cells, primary 10 µM value included (AID 2391); conditions: at 10 µM, hits give high values

CPE inhibition, inactive:
COC(=O)/C=C1\S/C(=N/NC(=O)c2ccc(OC)cc2)NC1=O -1.09%
C/C(N)=C(/C#N)C(=O)COC(=O)c1ccc(O)cc1 1.45%
C/C(N)=C(/C#N)C(=O)COC(=O)c1ccc(C#N)cc1 0.83%
O=C1CC(C(=O)N2CCc3ccccc32)CN1c1ccc(F)cc1 (stereo not given) 2.7%
O=C(CNC(=O)c1ccc(Cl)cc1)OCc1nc2ccccc2s1 3.12%
Cc1ccc(-c2nc3cccnc3s2)cc1NS(C)(=O)=O 0.25%
Cc1cc(-c2nc3cccnc3s2)ccc1NS(=O)(=O)c1cccs1 3.81%
CCOc1ccc(NC(=O)CN(C)S(=O)(=O)c2ccc(-c3ccc(=O)[nH]n3)s2)cc1 3.93%
CCOC(=O)c1ccc(NC(=S)N2CCSC2c2ccc(Cl)cc2)cc1 (stereo not given) 52%
CCOC(=O)c1ccc(NC(=S)N2CCSC2c2ccc(OC)cc2)cc1 (stereo not given) 11.4%
O=C(Cn1ncc2c1-c1ccccc1OC2)N1CCN(Cc2ccccc2)CC1 -1.42%
COc1ccc(C(=O)NN2CCCCC2)cc1OC 1.22%
COc1ccccc1COCC(O)CN1CCN(S(=O)(=O)c2cccc(F)c2)CC1 (stereo not given) 0.54%
Cc1ccc(NC(=O)CC(N)=S)cc1 0.37%
CC(=O)COc1ccc2c3c(c(=O)oc2c1)CCCC3 27%
O=C(O)COc1ccc2c3c(c(=O)oc2c1)CCCC3 -1.38%
O=C(O)c1ccccc1NCc1ccco1 0.7%
CC(=O)Nc1ccc(S(=O)(=O)n2cnc3cc(C)c(C)cc32)cc1 14.6%
COc1ccc(/C(C)=N/NC(=O)CNC(=O)/C=C/c2ccccc2OC)cc1 2.31%
CCc1ccc(/C(C)=N/NC(=O)CNC(=O)/C=C/c2ccccc2OC)cc1 5.6%
O=c1cc(CN2CCN(C/C=C/c3ccccc3)CC2)c2cc(O)c(-c3ccccc3)cc2o1 2.21%
CC(=O)NCCN=C(C)c1sc2ccccc2c1O 2.52%
CCCCNC(=O)CC1N=C2c3ccccc3N=C(SCC(=O)Nc3ccccc3OC)N2C1=O (stereo not given) 8.13%
CCCCNC(=O)CC1N=C2c3ccccc3N=C(SCC(=O)Nc3cccc(OC)c3)N2C1=O (stereo not given) 0.81%
Cn1ccnc1SCC(=O)Nc1cccc(S(=O)(=O)N2CCCCC2)c1 5.08%
O=C(Nc1nc(-c2ccc(Cl)cc2Cl)cs1)C1CCCO1 (stereo not given) 7.12%
COc1ccc(C(=O)NCc2nc3ccccc3[nH]2)cc1OC 1.66%
COc1cc(/C=C/C(=O)NCc2nc3ccccc3[nH]2)cc(OC)c1OC 3.24%
CCCSC1=C(C#N)C(c2cccs2)CC(=O)N1 (stereo not given) 0.6%
CC1=C(C(=O)OC(C)C)C2(O)C(=O)c3ccccc3C2(O)N1 (stereo not given) 0.34%
CC(C)CNC(=O)c1cc([N+](=O)[O-])ccc1N1CCCCC1 1.62%
CC12CCC(=O)C=C1CCC1C2C(=O)CC2(C)C1CC[C@]2(O)C(=O)CO (stereo not given in full) 1.47%
CC(CCc1ccc(O)cc1)NCc1ccc(Cl)cc1Cl (stereo not given) 0.07%
CC(CCc1ccc(O)cc1)NCCC(c1ccccc1)c1ccccc1 (stereo not given) 1.43%
COc1ccc(C(=O)NCc2nnc(SCC(=O)N3CCC(C)CC3)o2)cc1 1.04%
Cc1ccc(C2(c3ccc(C)cc3)CC2C(=O)NC(C)C)cc1 (stereo not given) 10.9%
O=C(Nc1cccc(C(=O)Nc2cccc(C(F)(F)F)c2)c1)c1ccc(=O)[nH]c1 0.31%
Cc1cc(OC(C)C(=O)NCCN2CCOCC2)c2c(C)cc(=O)oc2c1 (stereo not given) 1.3%
COC(=O)Nc1ccc(S(=O)(=O)N2CCCc3ccccc32)cc1 1.75%
CC(=O)Nc1ccc(S(=O)(=O)N2CCCc3ccccc32)cc1 1.45%
COc1ccccc1CCNS(=O)(=O)c1cc2c3c(c1)CCN3C(=O)CC2 2.18%
CC(=O)c1cc2c(cc1NC(=O)c1ccc(C)cc1)OCO2 1.4%
COc1ccc(CC(=O)Nc2cccc(-c3cn4ccccc4n3)c2)cc1 20.4%
Cc1cccc2nc(-c3cccc(NC(=O)c4ccc(Cl)cc4)c3)cn12 6.87%
Cc1cc(Cl)cc(C)c1OCCCCCn1ccnc1 16.9%
Cc1cc(Cl)cc(C)c1OCCCCn1ccnc1 0.28%
Cc1cc(C(=O)Nc2ccccc2C)c2ccccc2n1 -1.47%
CCn1c(SCc2ccc(F)cc2)nnc1-c1nn(-c2ccccc2)ccc1=O 5.54%
CCn1c(SC)nnc1-c1nn(-c2ccccc2)ccc1=O 3.93%
CCOc1ccc(Nc2ccc(S(=O)(=O)N3CCN(C)CC3)cc2[N+](=O)[O-])cc1OCC 2.73%
C/C(N)=C(/C#N)C(=O)CSc1nc2ccccc2c(=O)n1-c1ccc(C)c(Cl)c1 3.58%
C/C(N)=C(/C#N)C(=O)CSc1nc2ccccc2c(=O)n1-c1ccc(C)cc1 1.33%
COC(=O)c1cc2n3ccccc3c(C)c(-c3ccccc3)c-2c1C(=O)OC 25.1%
COC(=O)c1cc2c(C)c(C)c3ccccn3c-2c1C(=O)OC 2.03%
COc1ccc(NC(=O)C2C3C=CC4(O3)C2C(=O)N(CCN2CCCCC2C)C4C(=O)NC2CCCCC2)cc1 (stereo not given) -0.76%
Cc1[nH]c2ccc(-c3nnc(SCC(=O)c4ccc(F)cc4)o3)cc2c1C -1.57%
Cc1cc(C)c(C)c(C(=O)CSc2nnc(-c3ccc4[nH]c(C)c(C)c4c3)o2)c1C 55.5%
COc1cc(C)c(C(C)C)cc1S(=O)(=O)n1cnc(C)c1 11.6%
Cc1cc(C)c2c(-n3cccc3)c(C(=O)NNS(=O)(=O)c3ccccc3)sc2n1 15.3%
Cc1cc(C)c2c(-n3cccc3)c(C(=O)NNS(=O)(=O)c3ccc(Br)cc3)sc2n1 53.3%
